Results as given in PubChem BioAssay (NCI).
Compounds without any hit were thinned out: in the full panel of roughly 83,000, 20% have a hit.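 Single-concentration screen, 48 h exposure, 96-well plates. Endpoint: percent growth. Below 10 = active.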 Activity calls are given as the source filed them.

What was measured:
Assay in all cases: NCI-60 one-dose screen, 48 h (100 = growth as untreated, 0 = no growth, -100 = all killed)
Conditions in all cases: 10 µM unless noted
[1] = system: HCT-15 colon
[2] = system: HT29 colon
[3] = system: SNB-75 CNS
[4] = system: SNB-19 CNS
[5] = system: U251 CNS
[6] = system: PC-3 prostate
[7] = system: SK-MEL-5 melanoma
[8] = system: UACC-62 melanoma
[9] = system: LOX IMVI melanoma
[10] = system: SK-MEL-28 melanoma
[11] = system: SK-MEL-2 melanoma
[12] = system: EKVX NSCLC
[13] = system: SN12C renal
[14] = system: UO-31 renal
[15] = system: TK-10 renal
[16] = system: ACHN renal
[17] = system: CAKI-1 renal
[18] = system: A498 renal
[19] = system: CCRF-CEM leukemia
[20] = system: MOLT-4 leukemia

Measured: growth

C#CCOc1cccc(Nc2ncnc3ccc(NC(=O)C=C)cc23)c1
active: [14] 9.91% | [15] -8.81%
inactive: [1] 42.9% | [2] 30.7% | [3] 26.6% | [4] 48.2% | [5] 45.6% | [6] 48.5% | [7] 65.7% | [8] 51% | [9] 41.1% | [10] 77.8% | [11] 55% | [12] 32% | [13] 29.7% | [16] 14.9% | [17] 10.2% | [18] 33.5% | [19] 25.1% | [20] 59.8%

CN(C)CCNC(=O)c1cc2c3cc(Cl)ccc3[nH]c2c2ncccc12
active: [2] 0.808% | [7] -38.8% | [8] -86.5% | [9] -77.5% | [10] -59.3% | [14] 6.68% | [19] -13.2% | [20] -12.4%
inactive: [1] 14.2% | [3] 44.7% | [4] 40% | [5] 11.5% | [6] 22.4% | [11] 47.9% | [12] 22.1% | [13] 10.2% | [15] 42.8% | [16] 10.2% | [17] 23.8% | [18] 26.7%

N#CC(C#N)N=Nc1ccc(Br)cc1
inactive: [1] 16.8% | [2] 20.9% | [3] 94.2% | [4] 96.3% | [5] 83.4% | [6] 19.1% | [7] 77.9% | [8] 37.4% | [9] 60.1% | [10] 43.8% | [11] 82.1% | [12] 55.9% | [13] 21.3% | [15] 36.5% | [16] 16.6% | [18] 100% | [20] 31.8%
active: [14] 2.16% | [17] 6.33% | [19] 9.65%

NC(=O)c1cc(I)ccc1NC(=O)/C=C/c1ccccc1
active: [11] -31.7% | [18] -14.9% | [20] 4.56%
inactive: [1] 24.5% | [2] 22.1% | [3] 30.1% | [4] 27.3% | [5] 21.8% | [6] 15.4% | [7] 24.5% | [8] 64.9% | [9] 35.1% | [10] 12% | [12] 36.1% | [13] 31.5% | [14] 28.1% | [15] 60.8% | [16] 38.2% | [17] 25.6% | [19] 11.9%

NC(=O)c1c(NC(=O)c2ccc3ccccc3c2)sc2c1CCC(=O)C2
inactive: [1] 42.1% | [2] 55.2% | [3] 40.3% | [4] 46.3% | [5] 22.9% | [6] 16.6% | [7] 99.7% | [8] 42% | [9] 37.5% | [10] 97.1% | [11] 103% | [12] 86.2% | [13] 50.5% | [14] 27.3% | [15] 95.7% | [16] 34.2% | [17] 16.3% | [18] 95.2% | [19] 15% | [20] 36.6%

CC(=O)c1c(C)nc(SCC(=O)Nc2cccc(O)c2)n1-c1ccc(Cl)cc1
inactive: [1] 95% | [2] 102% | [3] 62.8% | [4] 92% | [5] 91.9% | [6] 89.6% | [7] 93.2% | [8] 75.3% | [9] 104% | [10] 106% | [11] 104% | [12] 96.4% | [13] 83.8% | [14] 86.3% | [15] 107% | [16] 107% | [17] 90.6% | [18] 91.9% | [19] 96% | [20] 95.4%

CCCCNC(=O)Oc1ccc(/C(=C(/C)Cc2ccc(OC)cc2)c2ccc(OCCN3CCCC3)cc2)cc1
inactive: [1] 13.5% | [3] 70% | [4] 79.3% | [5] 41.3% | [6] 60.7% | [7] 47% | [8] 45.4% | [11] 85.2% | [12] 67.6% | [13] 72.6% | [14] 53.5% | [15] 81.2% | [16] 91.9% | [17] 70.5% | [18] 59.6% | [19] 46% | [20] 34.4%
active: [2] -11.3% | [9] -66.9% | [10] -0.368%

Cc1cn(-c2cc(NC(=O)c3cncc(C#Cc4cnc(N)c5ncccc45)c3)cc(C(F)(F)F)c2)cn1
active: [11] 6.39%
inactive: [1] 59.6% | [2] 35.4% | [3] 89.4% | [4] 106% | [5] 85.7% | [6] 84.7% | [7] 18.3% | [8] 35.2% | [9] 21.5% | [10] 40.5% | [12] 85.1% | [13] 58.3% | [14] 25.4% | [15] 90.3% | [16] 73.4% | [17] 92% | [18] 60.7% | [19] 32.5% | [20] 34.7%

COc1ccc(-c2nc3c(ncc4ccc(=O)[nH]c43)s2)cc1
inactive: [1] 73.6% | [2] 81.1% | [3] 102% | [4] 105% | [5] 81.6% | [6] 83.4% | [7] 74.3% | [8] 88.1% | [9] 52% | [10] 87.6% | [11] 106% | [12] 63.8% | [13] 78.2% | [14] 72.1% | [15] 73.8% | [16] 59.9% | [17] 67.6% | [18] 42.3% | [19] 72.6% | [20] 31.8%

O=C1c2ccccc2-c2c1c1c(=O)[nH]c3ccccc3c1n2Cc1ccccc1
active: [17] 2.5% | [18] 0.459%
inactive: [1] 84.5% | [2] 75.6% | [3] 70.8% | [4] 68.7% | [5] 68.6% | [6] 74% | [7] 60.6% | [8] 53.8% | [9] 82.7% | [10] 85.7% | [11] 75.2% | [12] 51.9% | [13] 69.9% | [14] 78.3% | [15] 75.7% | [16] 46.6% | [19] 87.4% | [20] 64.9%

N#Cc1nc(-c2ccc(F)cc2)oc1S(=O)(=O)N1CCCCC1
inactive: [2] 32.3% | [3] 92% | [4] 96.5% | [5] 91.2% | [6] 92.1% | [7] 88.7% | [8] 94% | [10] 102% | [11] 81.1% | [12] 98.5% | [13] 80.2% | [14] 84.8% | [17] 91% | [18] 112%
active: [1] -22.4% | [9] 1.69% | [15] -69.8% | [16] 3.58% | [19] 1.84% | [20] -6.66%

COC12C=C/C(=C(/C(=O)OCc3ccncc3)C(=O)CCCCCCCCC3(OC)C=C/C(=C(/C(=O)OCc4ccncc4)C(=O)CCCCCCCC1)O3)O2
active: [1] -57.7% | [2] 1.11% | [3] -57.2% | [4] 7.98% | [5] -50.1% | [6] -35% | [7] -84.5% | [8] -63% | [9] -63.9% | [10] -61.1% | [11] -1.63% | [12] -22.1% | [13] -30.6% | [14] -70.9% | [15] -45% | [16] -64% | [17] -48.6% | [18] -87.6% | [19] -14.8% | [20] -1.82%

CCOC(=O)C1=C(N)Oc2c(sc3c(F)cccc23)C1c1ccc(O)cc1 (stereo not given)
active: [20] 9.73%
inactive: [1] 24.2% | [2] 30.7% | [3] 31.3% | [4] 48.9% | [5] 37.9% | [6] 26% | [7] 18% | [8] 26.3% | [9] 36.4% | [10] 46% | [11] 14.3% | [12] 42.4% | [13] 56% | [14] 30.1% | [15] 74% | [16] 42.3% | [17] 57.6% | [18] 43.2% | [19] 20.3%

COc1ccc(NC(=O)c2sc3nc(C)c(C(=O)/C=C/c4ccccc4)cc3c2N)cc1
inactive: [3] 12.2% | [4] 10.6% | [6] 52.6% | [7] 74.3% | [8] 51.8% | [10] 85.7% | [11] 88.7% | [12] 87.1% | [13] 17.6% | [14] 17.7% | [15] 80.5% | [16] 50.3% | [17] 29% | [18] 21% | [20] 27.6%
active: [1] 0.101% | [2] 0.196% | [5] 1.8% | [9] -74.7% | [19] 3.56%

Clc1cc(Cl)c(Cl)c(-c2nnc(SCc3ccncc3Br)o2)c1
inactive: [1] 112% | [2] 102% | [3] 84.4% | [4] 102% | [5] 90.3% | [6] 92.4% | [7] 81.8% | [8] 89.7% | [9] 95% | [10] 94.4% | [11] 91.8% | [12] 84.5% | [13] 92.3% | [14] 67.4% | [15] 117% | [16] 94.4% | [17] 65.8% | [18] 94.8% | [19] 77.1% | [20] 75.1%
